# Data reported in PubChem BioAssay (Tox21).
# “And” between values parts separate entries of the source, which are not always exact repeats. Identical values can stand only once. Records with an inconclusive call do not appear. Entries that show only a call come without a potency. More than one record can exist for a structure, and the calls need not agree. The source made the active and inactive calls. The call rests on the fitted dose curve; in most records, active means well fitted activation curve with a large enough effect in the repeat runs; inconclusive means weak or mixed curves; inactive means flat fitted curve, though single readings scatter.
# Experiment: A CellTox Green Cytotoxicity Assay to monitor cytotoxicity in HEK293 cells - 32 hour (AID 1224881); further: nearly all actives have a fitted effect of over 40% in size
# Conditions: CellTox Green fluorescence; series mostly up to 76.8 µM
# Text: National Center for Advancing Translational Sciences [NCATS]
# NIH Chemical Genomics Center [NCGC]
# U.S. Environmental Protection Agency [EPA]
# National Institutes of Environmental Health Sciences [NIEHS]
# National Toxicology Program [NTP]
# Cell-based models are critical for drug discovery. Determining the natural cytotoxic effects resulting from test compounds is an essential research activity. A CellTox Green Cytotoxicity Assay to monitor cytotoxicity in real time of continues cell culture during 40 hours of the compound treatment was used to screen Tox21 10K library compounds in Hek293 cells. CellTox Green Cytotoxicity Assay is a nonlytic, homogeneous, biofluorescent method to measure cytotoxicity in cell culture after experimental manipulation. The assay system uses a proprietary asymmetric cyanine dye that is excluded from viable cells but preferentially stains the dead cell's DNA. […] Viable cells produce no appreciable increases in fluorescence. Therefore, the fluorescence signal produced by the binding interaction with dead cell DNA is proportional to cytotoxicity.
# The mixture of Hek293 cell suspension and reagents were dispensed at 600cells/6 ul/well in 1536-well tissue culture treated black solid bottom plates using a Multidrop dispenser. After the assay plates were incubated at a 37 C/5% CO2 incubator for 5 hours, 23 nL of compounds dissolved in DMSO, positive and negative controls was transferred to the assay plate by a pintool work station. The plates were incubated at 37 C for 40 hours. The fluorescence intensity were measured at 0h, 8h, 16h, 24h, 32h and 40h time points using ViewLux plate reader during compound treatment.
# Potency means the concentration at half of the fitted maximal effect.
row,Compound,Potency
1,CS(=O)(=O)NC(=O)c1cc(Oc2ccc(C(F)(F)F)cc2Cl)ccc1[N+](=O)[O-],inactive
2,N#Cc1cccnc1,inactive
3,Cc1ccc(N=CN(C)C=Nc2ccc(C)cc2C)c(C)c1,inactive
4,Clc1cccc(Cl)c1,inactive
5,Clc1ccccc1-c1nnc(-c2ccccc2Cl)nn1,inactive
6,Clc1cccc(C(Cl)(Cl)Cl)n1,inactive
7,Oc1ccc(Cl)cc1Cl,inactive
8,CC(C)Nc1ccc(Nc2ccccc2)cc1,48.8 µM (active) and 49 µM (active)
9,CCOP(=O)(O)OCC (tested in a mixture with another compound),inactive and 24.3 µM (active)
10,CCCCCCCCCc1ccc(O)cc1,inactive
11,O=[N+]([O-])/N=C1\NCCN1Cc1ccc(Cl)nc1,inactive
12,COC(=O)Nc1nc2ccccc2[nH]1,inactive
13,O=[N+]([O-])c1ccc(Nc2ccccc2)cc1,inactive
14,Cn1c(-c2ccccc2)cc(-c2ccccc2)[n+]1C,inactive
15,COc1ccc(CO)cc1,inactive
16,N#CC(c1ccccc1)c1ccccc1,inactive
17,CCOP(=S)(OCC)SCSC(C)(C)C,inactive
18,O=P(OCCCl)(OCCCl)OCCCl,inactive
19,CCC1(c2ccc(N)cc2)CCC(=O)NC1=O (stereo not given),inactive
20,Clc1ccc(C(Cl)(Cl)Cl)cc1,inactive

row,Compound,Potency
1,CCNc1nc(Cl)nc(NC(C)(C)C#N)n1,inactive
2,CC(C)=CC1C(C(=O)OCN2C(=O)C3=C(CCCC3)C2=O)C1(C)C (stereo not given),inactive
3,OC(c1ccc(Cl)cc1)(c1cncnc1)c1ccccc1Cl (stereo not given),25 µM (active) and inactive
4,C=CC(Cl)CCl (stereo not given),inactive
5,CCOC(=O)c1ccccc1N,inactive
6,CC(C)(c1ccc(OCC2CO2)cc1)c1ccc(OCC2CO2)cc1 (stereo not given),inactive
7,Cc1cc(Cl)ccc1N=CN(C)C,inactive
8,CC1(C)Cc2cccc(O)c2O1,inactive
9,[Cl-].[Cl-].[Cl-].[Fe+3],inactive
10,C=CC(=O)OCC(CC)(COC(=O)C=C)COC(=O)C=C,5.64 µM (active) and 11 µM (active)
11,COc1ccc(C=O)cc1OC,inactive
12,O=NN1CCOCC1,inactive
13,Nc1ccc([N+](=O)[O-])cc1N,inactive
14,COc1ccc(O)c(C(C)(C)C)c1,inactive
15,N#Cc1c(Cl)c(Cl)c(Cl)c(C#N)c1Cl,7.61 µM (active) and 6.16 µM (active)
16,O=S(=O)(O)C(F)(F)C(F)(F)C(F)(F)C(F)(F)C(F)(F)C(F)(F)C(F)(F)C(F)(F)F,33 µM (active) and inactive and 21.9 µM (active)
17,CCOP(=S)(OCC)SCn1c(=O)oc2cc(Cl)ccc21,inactive
18,O=C1Nc2ccc(Cl)cc2C(c2ccccc2)=NC1O (stereo not given),inactive
19,C[C@]12CCC(=O)C=C1CC[C@@H]1[C@@H]2CC[C@@]2(C)[C@H]1CC[C@]2(C)O,44 µM (active) and inactive
20,Cc1cccc(N=Nc2ccc(N(C)C)cc2)c1,inactive
